# Assay outcomes (PubChem)
# Rows were chosen to be rich in hits. Some 2.5% of all compounds tested hit in one or more screens of this group.
# Cruzain inh Det = inhibitors of Trypanosoma cruzi cruzain with detergent | P25779 | purified cruzain, Z-FR-AMC fluorescence, 0.01% Triton | Potency, µM, without a hit: max response, negative = inhibition, hits mostly inhibitors | 0.43% of 200,000 active;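 also: plate controls were neutral wells for no effect and buffer without enzyme for full effect; nearly all actives have a fitted effect of over 40% in size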
# Target sequence (P25779 123-467 limits assumed): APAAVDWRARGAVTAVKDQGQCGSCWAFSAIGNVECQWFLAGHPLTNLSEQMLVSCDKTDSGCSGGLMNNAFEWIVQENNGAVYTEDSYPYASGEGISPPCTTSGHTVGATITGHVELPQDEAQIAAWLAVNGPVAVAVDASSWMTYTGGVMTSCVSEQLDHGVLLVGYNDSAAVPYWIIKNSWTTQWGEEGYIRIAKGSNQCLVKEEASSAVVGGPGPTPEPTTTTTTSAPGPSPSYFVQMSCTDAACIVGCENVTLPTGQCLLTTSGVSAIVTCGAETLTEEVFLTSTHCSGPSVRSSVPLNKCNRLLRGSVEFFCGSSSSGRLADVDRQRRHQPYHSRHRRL
#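 Purified cruzain (1.5 nM final) was preincubated with compounds for 15 min at room temperature in 100 mM sodium acetate pH 5.5, 5 mM DTT, 0.01% Triton X-100. Reaction started with 2 uM Z-FR-AMC; AMC fluorescence change over 60 s gave activity.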
# Cruzain noTriton = blocks cruzain activity in detergent-free assay; 2.3% of 200,000 active; Potency, µM, for inactives: max response, negative = inhibition, usual class: inhibitors; P25779; purified cruzain, Z-FR-AMC fluorescence, no detergent;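 also: plate controls were enzyme without inhibitor for no effect and buffer without enzyme for full effect; nearly all actives have a fitted effect of over 40% in size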
#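 Purified cruzain at 1.5 nM, pre-incubated 15 min with compound at room temperature in 100 mM sodium acetate pH 5.5, 5 mM DTT, 0.00005% Triton X-100. Reaction started with 2 uM Z-FR-AMC; AMC fluorescence increase over 60 s gives rate.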
# The depositor's hits bear a star; ? = inconclusive. Calls follow the shape of the dose curve; as a rule, active = well fitted curve in the direction sought with a large enough effect; inconclusive = small, poorly fitted or top-dose-only effect, or another doubt; inactive = no such curve, though single readings can be large; an effect the other way counts as inactive or inconclusive. Potency is read from the fitted curve at half-maximal effect.
SMILES,Cruzain inh Det,Cruzain noTriton
C[C@H]1[C@H](C)OC(=O)C[C@H](O)C[C@H](O)C[C@H](O)CC[C@H](O)[C@H](O)CC(=O)C[C@H](O)[C@H](C(=O)O)[C@H](O)C[C@H](O[C@@H]2O[C@@H](C)[C@H](O)[C@@H](N)[C@@H]2O)C=CC=CC=CC=CCCC=CC=C[C@@](C)(O)[C@H]1O,0%,13%
COC(=O)[C@@H]1C[C@H]1[C@@H](NC(=O)c1ccc(Br)cc1)c1ccccc1,-9%,-2%
Cc1ccc(C(=O)n2nc(C)c(S(=O)(=O)N3CCCCCC3)c2C)cc1,-2%,8%
C=CCSc1nnc(NC(=O)COc2ccc3ccccc3c2)s1,4%,13µM*
CCOc1ccc2nc(NC(=S)NCc3ccccc3)sc2c1,-3%,25µM*
CC(=O)N1CCCc2cc(S(=O)(=O)N(C)CC(=O)Nc3ccc(C(C)C)cc3)ccc21,-3%,?
Cc1ccc(-c2nc3c(C)cccn3c2Nc2ccccc2C)s1,-9%,-10%
CCOC(=O)c1c(-c2ccc(C)o2)csc1NC(=S)NC(=O)c1cccs1,-1%,25µM*
c1ccc2c(c1)[nH]c1c(NCC3CCCO3)ncnc12 (configuration not stated),-30%,25µM*
COc1ccc(OC)c(NC(=O)COC(=O)CNC(=O)c2ccc(OC)c(OC)c2)c1,-1%,2%
CS(=O)(=O)N1CCc2cc(-c3csc(NC(=O)C(c4ccccc4)c4ccccc4)n3)ccc21,2%,7.9µM*
Nc1ccc2nc(-c3cc(Cl)c(N)c(Cl)c3)[nH]c2c1,?,16µM*
O=C(O)Cc1cccnc1,5%,2%
Cc1ccc(S(=O)(=O)NC2c3cccc4cccc(c34)C2Sc2nncn2C)cc1 (configuration not stated),2%,-8%
COc1ccc(Oc2nc(Oc3ccc(OC)cc3)nc(Oc3ccc(OC)cc3)n2)cc1,2%,3.2µM*
Cc1nc2ccccc2nc1-c1ccc(N=[N+]([O-])c2ccc(-c3nc4ccccc4nc3C)cc2)cc1,1%,8%
Cc1ccc(Nc2nc(-c3sc(NC(=O)c4ccco4)nc3C)cs2)cc1,3%,-26%
CC(CNC(=O)C1CCN(Cc2cc3ccccc3n2Cc2ccccc2)CC1)c1ccccc1 (configuration not stated),-4%,-21%
CCCCNC(=O)[C@@H](c1ccccc1)N1Cc2ccccc2C1=O,7%,5%
O=C(COC(=O)/C=C/c1nc2ccccc2s1)Nc1cccc2ccccc12,-5%,6.3µM*
Cc1cc(NC(=O)CSc2ccc(-c3nc4cc(C)c(C)cc4[nH]3)cn2)no1,2%,?
COc1ccc(OC)c(CNC(=O)c2ccc3c(c2)c(C)c(C)n3Cc2ccc(Cl)cc2)c1,2%,7.9µM*
O=C(Nc1nc(-c2cccnc2)cs1)c1ccc(S(=O)(=O)N2CCOCC2)cc1,7%,-3%
O=C(NCc1ccc(Cl)cc1)c1ccc(Cn2cc(C(F)(F)F)ccc2=O)cc1,-8%,5%
CCCCC/C=C\C[C@@H](O)/C=C/C=C/C=C/[C@@H](O)CCCC(=O)O,3%,-4%
SMILES,Cruzain inh Det,Cruzain noTriton
CCN1C(=O)c2ccccc2S(=O)(=O)c2ccc(C(=O)NCc3ccccc3OC)cc21,2%,3%
CCN(C(=O)CSc1nc(-c2ccccc2)no1)c1cccc(C)c1,-6%,0%
CCc1nn2c(=O)cc(COC(=O)c3ccccc3NC(=O)c3ccc(C(C)(C)C)cc3)nc2s1,1%,10%
Cc1ccc(C(=O)N2CCN(c3ccc(Cl)cc3)CC2)cc1,1%,-7%
Cc1ccc(C)c(CN2C(=O)C3CCCN3c3ccc(C#N)cc32)c1 (configuration not stated),-5%,16µM*
COc1ccc(C(CC(=O)Nc2ccc(F)cc2)c2ccccc2)cc1 (configuration not stated),-3%,17%
Cc1ccc2oc(=O)c3cnn(CC(=O)N4CCN(c5ccccc5F)CC4)c3c2c1,-2%,-17%
c1ccc2c(Nc3nc(N4CCOCC4)c4ccccc4n3)cccc2c1,-8%,-8%
COCCN1C(=O)C(CC(=O)Nc2ccc(C(=O)O)cc2)SC1=Nc1ccccc1 (configuration not stated),0%,0%
CNC(=O)NC1CCCc2ccccc21 (configuration not stated),2%,-7%
COc1ccccc1NC(=O)c1ccc(NC(=O)COC(=O)CC(NC(=O)c2ccccc2Cl)c2ccccc2)cc1 (configuration not stated),-6%,20µM*
CCCCOc1ccc(C(=O)Nc2cc(-c3ccc(C)cc3)no2)cc1,-2%,-7%
Cc1cc(C)cc(NCc2cc(=O)oc3cc(-c4ccccc4)c(O)cc23)c1,1%,?
CN(Cc1cccc2ccccc12)Cc1cccc2ccccc12,0%,-3%
COc1ccc(-c2cccc(-c3cc(=O)oc4cc5c(cc34)OCO5)c2)cc1,4%,?
Cc1ccc(NC(=O)C2CCN(S(=O)(=O)c3ccc4[nH]c5c(c4c3)CCCCC5)CC2)cc1,0%,13µM*
COc1cc(-c2cc(OC)c3c(C)oc(C)c3c(=O)c2)ccc1OC(=O)c1ccccc1Cl,-21%,26%
COc1ccc(C)cc1-n1cnc2cc(C(=O)NC3CCCCCC3)ccc21,-10%,-5%
CCN(CC)c1ccc2cc(-c3nc(-c4ccc(OC)cc4)cs3)c(=O)oc2c1,-6%,10µM*
N#C/C(=C\c1ccc(-c2ccc(Br)cc2)o1)C(=O)Nc1ccccc1O,0%,15%
COc1cc(/C=C/c2nc(C#N)c(N3CCN(C)CC3)o2)cc(OC)c1OC,-1%,13µM*
Cn1nnnc1SCCCNCc1cc(Br)ccc1OCc1ccccc1,-4%,-7%
CCc1ccc2[nH]c(=O)c(CN(Cc3ccc(OC)cc3)Cc3nnnn3CCOC)cc2c1,-4%,?
O=C(Nc1nnc(CSCc2ccccc2F)s1)c1cccc([N+](=O)[O-])c1,-7%,?
N#Cc1cccc(-c2cc(NCc3ccccc3)ncn2)c1,-4%,3%
SMILES,Cruzain inh Det,Cruzain noTriton
Cc1noc(C)c1-c1nc(NCc2ccccc2)c2ccccc2n1,-3%,-5%
NC(=S)N/N=C/c1ccccc1OCCSc1ccc(Cl)cc1,1.4µM*,1µM*
N#C/C(C(=O)Oc1ccccc1)=C1/Nc2ccccc2-c2ccccc21,2%,13µM*
COc1ccc(N(C(=O)c2ccc(C(C)(C)C)cc2)S(=O)(=O)c2ccc(Cl)cc2)cc1,-3%,10µM*
CCCCc1cc(=O)oc2cc(OCc3nn[nH]n3)c(Cl)cc12,-8%,2%
Cc1ccc(NC(=O)CSc2nsc(SCC(=O)Nc3ccc(C)cc3C)c2C#N)c(C)c1,-8%,10µM*
CCOc1ccc(C(=O)Nc2nnc(S(=O)(=O)N(CC)c3ccccc3C)s2)cc1,-1%,4%
